The text below walks through data of ChEMBL document CHEMBL3988442, “University of Dundee, Small-Polar-MMV Screening Library” (2021).

The target of this test is AMP-activated protein kinase, AMPK (Homo sapiens) (UniProt P54646+O43741+P54619+Q9UGJ0+Q9Y478+Q13131+Q9UGI9). In words: AMP-dependent Kinase enzyme assay. An in vitro enzyme assay that detects ADP turnover that is directly proportional to AMPK activity. This uses naive AMPK that is activated during the assay with MK-8722. It counts as functional. Set-up: scale not given: direction of the effect not stated beside the values. The note with it: 30 µM.
`COc1ccc(CC2(CO)CCN(c3cc(C(N)=O)ccn3)CC2)cc1`: the Percent Effect turned out to be 8.7%.

For the compound `CC(O)Cc1cn(CC2CCN(C3CCSCC3)CC2)nn1` (stereo not given), the Percent Effect was -7.5%.

In the case of `CN(CCCC1CCCO1)C(=O)c1cccc(C#N)c1` (stereo not given), the Percent Effect turned out to be 10.9%.

In the case of `CCN(CC(=O)NC(C)(C)C)Cc1cccc2c1OCCO2`, the Percent Effect is -0.533%.

For the compound `O=C(c1cnc2c(c1)CCC2)N1CCCC(CO)(CC2CC2)C1` (stereo not given), the Percent Effect came out at 3.82%.

Consider `CC[C@@H](CO)NC(=O)c1cc(COc2ccc(OC)cc2Cl)[nH]n1`, for which the Percent Effect was -0.681%.

As to `CC(NC(=O)N1CCCCCC1)c1ccc(S(N)(=O)=O)cc1` (stereo not given), the Percent Effect was 5.75%.

As to `CCN1CC(CN(C)c2cc(C)nc(N)n2)Oc2ccccc21` (stereo not given), the Percent Effect amounted to 3.94%.

On to `CN(CCc1ccccn1)c1cnn(C)c(=O)c1Br`, for which the Percent Effect was -11.5%.

Turning to `Cc1nc(S(=O)(=O)N2CCCCc3ccccc32)cn1C`, the Percent Effect was 0.965%.

Consider `Cc1cc(N2CCN(Cc3ccsc3)C(CCO)C2)nc(N)n1` (stereo not given), for which the Percent Effect was 0.121%.

On to `CCn1cc(NC(=O)c2cccc(CN3C[C@@H](C)O[C@@H](C)C3)c2)nn1`, for which the Percent Effect was 1.85%.

Turning to `CN(Cc1ccccc1-n1cccn1)C[C@@H]1CCCN2CCCC[C@H]12`, the Percent Effect is -9.27%.

As for `N#Cc1c(N)nc2c(c1-c1c[nH]nc1C1CCCCC1)CC(N)CC2` (stereo not given), the Percent Effect turned out to be 23.9%.

As to `Cc1cccc(COc2ccc(C(C)N)cc2)c1` (stereo not given), the Percent Effect was -5.16%.

For `CCc1nnc(C(C)N2CCN(CCC(C)(C)C)CC2)o1` (stereo not given), the Percent Effect was determined as 8.59%.

With `NC(=O)c1cc2c(nc1CC1CCCCO1)CCC2` (stereo not given), the Percent Effect was -4.87%.

Turning to `CC(=O)N[C@H]1CCN(C(=O)c2cc(Cn3cnc4ccccc43)[nH]n2)C1`, the Percent Effect was -3.06%.

Consider `COCCC1(C(=O)O)CCCN(c2cc(C)c3ccccc3n2)C1` (stereo not given), for which the Percent Effect was determined as 3.66%.

With `O=C1CC2(CCN(Cc3ccc(-c4ccccc4)s3)C2)C(=O)N1` (stereo not given), the Percent Effect is 84.9%.

Consider `CC(C)(NCCOc1ccc(CC#N)cc1)c1nccs1`, for which the Percent Effect was -2.44%.

Turning to `CC(C)c1nc2n(n1)CC(NCc1cc3ccccc3o1)CC2` (stereo not given), the Percent Effect worked out at 0.664%.

On to `FC(F)(F)c1nc(NC2CCc3ncnn3C2)c2ccccc2n1` (stereo not given), for which the Percent Effect was -0.0839%.

For `Clc1ccc(N2CCC(OCC3CCCCO3)CC2)nc1` (stereo not given), the Percent Effect came to 3.4%.

With `CC(O)CN1CCN(Cc2coc(-c3cccc(Cl)c3)n2)CC1` (stereo not given), the Percent Effect is -7.56%.

For the compound `CCN(Cc1ccoc1)C(=O)Nc1ccccc1CN(C)C(C)=O`, the Percent Effect is 2.94%.

As to `CS(=O)(=O)NCc1cccc(COC2CCCCC2)c1`, the Percent Effect stood at 4.87%.

On to `CSc1ccc(OCCN2CCNC(=O)CC2)cc1`, for which the Percent Effect worked out at 9.33%.

`CCC(C)c1csc(NC(=O)Cc2csc(-c3nnc[nH]3)n2)n1` (stereo not given): the Percent Effect came to 10.5%.

Regarding `Cc1nnc(-c2cccc(C#N)c2)n1C1CCN(C2CC2)C1=O` (stereo not given), the Percent Effect is -1.74%.

As to `Cc1nnc(SCCNc2cc(C3CC3)ncn2)s1`, the Percent Effect worked out at 14.2%.

Take `Cc1ncc(C(=O)NCCOc2ccccc2F)c(C)n1`: the Percent Effect is -16.7%.

Regarding `Cc1ncc2c(n1)CN(Cc1nc(-c3ccco3)oc1C)CC2`, the Percent Effect is -38.3%.

Consider `CC(=O)NCCc1cc2nc(-c3ccncc3)ccn2n1`, for which the Percent Effect worked out at 17.4%.

Regarding `Cc1nn2cccnc2c1C(=O)NCc1ccnc(OCC2CC2)c1`, the Percent Effect was 4.11%.

In the case of `CCc1cnc(C(C)NC(=O)N2CCCN(CC(F)F)CC2)s1` (stereo not given), the Percent Effect was -2.53%.

As to `O=C(NCCn1ccnc1-c1cc2n(n1)CCNC2)c1ccncc1`, the Percent Effect was determined as 1.13%.

Consider `CN(C)c1cccc(C(=O)Nc2cnn(Cc3ccncc3)c2)c1`, for which the Percent Effect is -4.34%.

`N#Cc1cccc(N2CCC(CO)(CCc3ccccc3)CC2)n1`: the Percent Effect came to 3.06%.

For the compound `Cc1ccc(CCc2nc(C3CCOC3)no2)o1` (stereo not given), the Percent Effect came out at 10.1%.
